About 83,000 compounds went through this panel and 20% of them were active in at least one assay; those are over-represented in the sample as a whole.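 Assay: single dose, 48 h. Readout: percent growth (0 = no net growth; negative = cell death). Active: <10.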 Values without a mark were called inactive. The source made the active and inactive calls.

The experiment deals with KM12 colon. Briefly: NCI-60 one-dose screen, 48 h (100 = growth as untreated, 0 = no growth, -100 = all killed). The note with it: 10 µM unless noted.
In the case of `CCCCCCNC(=O)Nc1ccc2cc3ccc(NC(=O)NCCCCCC)cc3nc2c1`, the growth is 19.4%.
With `CCNC(=O)Oc1ccc(/C(=C(\C)c2ccccc2)c2ccc(OCCN(CC)CC)cc2)cc1`, the growth was 72.1%.
Next, `CC/C(=C\c1ccc(OC)cc1)C(=O)c1ccc(OC)cc1`: 96.3%; `CCc1ccc(CNc2ccc(N3CCOCC3)c(C(=O)O)c2)cc1`: 106%.
For the molecule `Cc1ccc(NS(=O)(=O)c2ccc(-c3cnc(C4CC4)o3)cc2)cc1C(F)(F)F`, the growth is 38.6%.
Next, `C/C(=N\NC(=O)CSc1nc2ccccc2c(=O)n1CCc1ccc(S(N)(=O)=O)cc1)c1ccccn1`: 21.3%; `C=C(CBr)[C@@H]1CC[C@]2(COC(C)=O)CC[C@]3(C)[C@H](CC[C@@H]4[C@@]5(C)CCCNC(C)(C)[C@@H]5CC[C@]43C)[C@@H]12`: 41.9%; `COc1ccc(C(=O)Nc2cccc(C3CCc4c(cc(OC)c(OC)c4OC)O3)c2)cc1` (stereo unspecified): 29.4%.
`N=C(N)c1ccc(OCCCCCCCCCCOc2ccc(C(=N)N)cc2)cc1`: the growth was -87.9% (active).
Next, `COc1cc2nc(-c3ccc(Cl)cc3)cc(OCCCN3CCOCC3)c2cc1OC`: 29.7%; `Brc1ccc2[nH]cc(-c3cncn3CCc3ccccc3)c2c1`: 68%.

(Values after PubChem BioAssay (NCI).)
